Sfp inh: qHTS Assay for Inhibitors of Bacillus subtilis Sfp phosphopantetheinyl transferase (PPTase); actives 3.5% (n = 310,000); Potency, µM, without a hit: largest response in the series, negative = inhibition, usual class: inhibitors; AID 1490, 2009; Biochemical Sfp PPTase activity, qHTS; 4'-phosphopantetheinyl transferase ffp (Bacillus subtilis), Q9F4F7;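 note: the enzyme is Sfp with the accession as filed and its product quenches rhodamine fluorescence; 0% = enzyme reaction without inhibitor and -100% = no enzyme wells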
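Step 1, compound plus 15 nM Sfp-PPTase, 15 min, room temperature. Step 2, add rhodamine-CoA (5 uM) and BHQ-2-YbbR (12.5 uM). Step 3, read 525/598 nm fluorescence at 0 and 30 min.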
L3MBTL1 block: qHTS Assay for the Inhibitors of L3MBTL1. AlphaScreen L3MBTL1–H3K9me1 peptide binding. actives 0.66% (n = 230,000). Lethal(3)malignant brain tumor-like protein 1 (Homo sapiens), Q9Y468. Potency, µM (top dose mostly 57.1 µM), without a hit: at the top dose activity, negative = inhibition, hits mostly inhibitors; note: % is set by controls: 0 for no effect and ±100 for the full control effect; nearly all actives have a fitted effect of over 60% in size
Target sequence (Q9Y468 whole entry, looked up): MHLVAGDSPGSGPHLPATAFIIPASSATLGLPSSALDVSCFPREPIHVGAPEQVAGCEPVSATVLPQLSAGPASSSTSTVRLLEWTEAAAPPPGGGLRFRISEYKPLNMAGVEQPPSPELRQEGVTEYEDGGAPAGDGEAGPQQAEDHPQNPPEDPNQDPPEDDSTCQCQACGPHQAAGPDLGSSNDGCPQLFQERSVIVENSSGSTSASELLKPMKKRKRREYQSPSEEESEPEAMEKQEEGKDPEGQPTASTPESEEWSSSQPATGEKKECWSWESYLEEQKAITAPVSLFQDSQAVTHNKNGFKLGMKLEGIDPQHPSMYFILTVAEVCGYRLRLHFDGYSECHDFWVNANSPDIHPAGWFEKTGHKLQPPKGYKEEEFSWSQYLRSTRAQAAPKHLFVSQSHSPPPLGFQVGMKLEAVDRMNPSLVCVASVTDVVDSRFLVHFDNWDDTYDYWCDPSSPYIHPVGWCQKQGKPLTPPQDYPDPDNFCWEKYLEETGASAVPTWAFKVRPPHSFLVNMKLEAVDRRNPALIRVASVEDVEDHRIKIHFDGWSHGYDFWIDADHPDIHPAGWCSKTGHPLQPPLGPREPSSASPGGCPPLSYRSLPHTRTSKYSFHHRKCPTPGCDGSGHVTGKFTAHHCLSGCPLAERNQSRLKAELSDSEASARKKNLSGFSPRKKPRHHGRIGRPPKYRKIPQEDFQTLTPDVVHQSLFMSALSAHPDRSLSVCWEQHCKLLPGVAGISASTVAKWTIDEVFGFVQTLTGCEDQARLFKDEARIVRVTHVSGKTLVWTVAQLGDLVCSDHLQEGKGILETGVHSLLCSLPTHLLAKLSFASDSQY
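Read-out is AlphaScreen signal from streptavidin donor and nickel chelate acceptor beads (10 ug/mL final each) bridging L3MBTL1 (50 nM) and biotinylated K9-monomethylated H3(1-15) peptide (75 nM), after 30 min compound exposure at room temperature.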
BAZ2B block: qHTS Assay for Inhibitors of BAZ2B; Bromodomain adjacent to zinc finger domain protein 2B (Homo sapiens), Q9UIF8; AlphaScreen BAZ2B-H3K14Ac peptide displacement; Potency, µM (top dose mostly 114 µM), inactives show at the highest dose activity change, negative = inhibition, usual class: inhibitors; actives 4.4% (n = 360,000); AID 504333, 2011; note: % is set by controls: 0 for no effect and ±100 for the full control effect; nearly all actives have a fitted effect of over 60% in size
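BAZ2B (50 nM) with biotin-H3(5-23)K14Ac peptide (50 nM) in PBS pH 7.4, 0.01% Tween-20, preformed 30 min, then compound 30 min at room temperature; top concentration 110uM. AlphaScreen streptavidin donor/nickel chelate acceptor beads (10 ug/mL final), 20 min dark, signal read.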
JMJD2A Tudor inh: qHTS Assay for Inhibitors of JMJD2A-Tudor Domain | Lysine-specific demethylase 4A (Homo sapiens), O75164 | AlphaScreen JMJD2A-Tudor / H3K4me3 peptide binding | Potency, µM (series often up to 114 µM), for the others: at the top dose activity change, negative = inhibition, hits mostly inhibitors | actives 4.4% (n = 390,000); note: % is set by controls: 0 for no effect and ±100 for the full control effect; nearly all actives have a fitted effect of over 50% in size
G9a inh: qHTS Assay for Inhibitors of Histone Lysine Methyltransferase G9a. Potency, µM (top dose mostly 102 µM), without a hit: at the highest dose activity, negative = inhibition, actives largely listed as inhibitors. actives 8.8% (n = 350,000). G9a H3K9 monomethylation, AlphaScreen, 2 h. Histone-lysine N-methyltransferase EHMT2 (Homo sapiens), Q96KQ7; note: % is set by controls: 0 for no effect and ±100 for the full control effect; nearly all actives have a fitted effect of over 75% in size
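Compounds were preincubated with 20 nM G9a for 15 min, after which biotinylated H3K9 peptide (500 nM) and SAM (20 uM) started a 2 h room-temperature reaction. Monomethylated product was quantified by antibody-based AlphaScreen chemiluminescence.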
HP1b chromo inh: HTS for Inhibitors of HP1-beta Chromodomain Interactions with Methylated Histone Tails. Chromobox protein homolog 1 (Homo sapiens), P83916. AlphaScreen HP1-beta / biotin-H3K9me3 peptide binding. actives 0.56% (n = 390,000). Potency, µM (highest dose often 114 µM), for inactives: at the highest dose activity change, negative = inhibition, actives largely listed as inhibitors; note: nearly all actives have a fitted effect of over 70% in size
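HP1-beta protein (50 nM final) preincubated 30 min at room temperature with biotinylated H3(1-18)K9me3 peptide (50 nM) in PBS pH 7.4, 0.01% Tween-20, then compound added for 30 min. AlphaScreen streptavidin donor/nickel chelate acceptor beads (10 ug/mL final), 30 min dark, luminescence read.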
Numbers without * were called inactive; ? = inconclusive; . = no result shown; [ ] = dose if it differs, or a comment. Hits are enriched below; roughly 12% of the tested compounds scored in any of these assays. Calls come from the whole dose curve; as a rule, active = well fitted curve in the direction sought with a large enough effect; inconclusive = small, poorly fitted or top-dose-only effect, or another doubt; inactive = no such curve, though single readings can be large; an effect the other way counts as inactive or inconclusive. Potency is the fitted concentration of half-maximal effect.

SMILES	Sfp inh	L3MBTL1 block	BAZ2B block	JMJD2A Tudor inh	G9a inh	HP1b chromo inh
COc1cccc(N(C)C(=S)Oc2ccc3c(c2)CCCC3)n1	7%	.	.	.	169%[59 µM]	.
CC(C)(C)c1nc(Sc2ncccc2[N+](=O)[O-])n[nH]1	7%	-5%	-2%	-8%	30%	35%
Cc1ccc(-n2nnnc2SCC(=O)N2CCc3ccccc3C2)cc1	2%	6%	8%	1%	?	40%
CCOC(=O)c1ccc(NS(=O)(=O)c2cc3c(cc2C)NC(=O)CO3)cc1	1%	.	-17%	?	50µM*	4%
CC(C)(NO)/C(=N/O)c1cccs1	-2%	5%	45µM*	10µM*	7.1µM*	-26%
COc1ccc(OC)c(NC(=O)c2cc3cc(C)ccc3n2C)c1	.	.	1%	8%	-1%[59 µM]	57%
O=C1C(=O)N(CCN2CCOCC2)C(c2ccc([N+](=O)[O-])cc2)/C1=C(/O)c1ccc2c(c1)OCO2 (configuration not stated)	-10%	.	-11%	25µM*	.	21%
O=C1CC(N(O)c2ccccc2)C(=O)N1c1ccc(Cl)c(Cl)c1 (configuration not stated)	11%	.	-13%	-13%	50µM*	18%
O=c1[nH]c(=S)[nH]c2sccc12	22µM*	0%	-29%	3.5µM*	10µM*	?
O=C(c1ccco1)N1CCN(C(c2ccccc2Cl)c2nnnn2Cc2cccs2)CC1 (configuration not stated)	-8%	-13%	-32%	-18%[11.4 µM]	?	-6%
COc1ccccc1OCCOCCN1CCCC1	-21%	.	-26%	50µM*	25µM*	?
COc1ccccc1N1CCN(CCCCN2C(=O)c3ccccc3C2=O)CC1	17%	.	.	-21%	74%[12.7 µM]	20%
COc1cc(/C=C2/C(=N)N3C(=NC2=O)SN=C3S(C)(=O)=O)ccc1OC(=O)c1ccco1	-15%	.	?	?	?	5%
NS(=O)(=O)c1ccc(NC(=S)NCc2ccc(F)cc2)cc1	?	1%	-37%	-13%	?	-17%
COc1ccc(/C=C\c2onc(C)c2S(=O)(=O)N2CCC(C(=O)Nc3ccc(C)cc3C)CC2)cc1	.	.	.	-1%	9%[59 µM]	38%
CC(C)(C)NCc1cc2ccccc2[nH]c1=O	13%	.	4%	4%	8%	33%
CCc1ccc(CNC(=O)c2ccc(NC(=O)N3CCCCc4ccccc43)cc2)cc1	.	.	-3%	-24%	7%[59 µM]	-13%
CCC(CC)c1nnc(NC(=O)CCS(=O)(=O)Cc2ccccc2)s1	63µM*	.	1%	-14%	18µM*	6%
O=[N+]([O-])c1ccc(/C=[N+](\[O-])[C@@H]2CCCC[C@@H]2/[N+]([O-])=C/c2ccc([N+](=O)[O-])o2)o1	?	.	2.5µM*	-35%	50µM*	-10%
COc1ccccc1NC(=O)c1c(NCc2sccc2C)sc2c1CCCCC2	.	.	32µM*	45µM*	10µM*	?
O=C1NC(c2ccccc2)Nc2c1sc(=S)n2-c1ccccc1 (configuration not stated)	32µM*	.	-19%	-11%[11.4 µM]	22µM*	-5%
CC(C)(C)Sc1ccc(N)nc1	-19%	0%	?	-16%	50µM*	14%
CCOc1ccc(N=Nc2c(C)[nH]n(-c3ccccc3)c2=O)cc1	?	-9%[2.29 µM]	?	?	1%[0.501 µM]	-6%
Cc1cc(C)c(C#N)c(N2CCCC2)n1	-3%	3%	10%	4%	32%[59 µM]	39%
Cc1oc(-c2cccc(Cl)c2)nc1CN1CCCC(C(=O)NCc2ccc(Cl)cc2)C1 (configuration not stated)	.	.	?	?	-45%[59 µM]	4%
SMILES	Sfp inh	L3MBTL1 block	BAZ2B block	JMJD2A Tudor inh	G9a inh	HP1b chromo inh
CC1(C)Cc2c(c(N3CCOCC3)nc3sc(-c4ccc(C(=O)O)o4)c(N)c23)CO1	45µM*	?	?	-32%	?	-11%
Oc1ccc(-c2csc(Nc3ncccn3)n2)cc1O	50µM*	-1%	.	28µM*	2.2µM*	71µM*
CC(C)(C)NC(=O)C(c1ccco1)N(C(=O)c1csnn1)c1ccccc1 (configuration not stated)	3%	.	-16%	-7%	0%[12.7 µM]	11%
Cc1cc(N2CCN(c3ccc(F)cc3)CC2)n2nc(-c3ccc(Cl)cc3)nc2n1	.	.	-2%	-4%	6%[59 µM]	29%
CCN(CC)C(=O)C1=C(C)Nc2nc3ccccc3n2C1c1ccc(Br)cc1 (configuration not stated)	.	.	-3%	-5%	-29%[59 µM]	35%
COC(=O)C1=C(C)NC(C)=C(C(=O)OC)C1c1ccc(-c2cccc([N+](=O)[O-])c2)o1	-2%	-13%	-26%	?	79µM*	13%
CCOC(=O)CNC(=O)O[C@H]1C(=O)c2ccc(OC)cc2O[C@@H]1c1ccc2c(c1)OCO2	8%	.	.	.	.	.
CCCCn1c(=O)[nH]c2c(oc3ccccc32)c1=O	1%	.	-6%	0%	-2%	27%
COc1ccc(S(=O)(=O)NCc2ccc3c(c2)CCN3C(C)=O)cc1OC	.	.	0%	-16%	9%[59 µM]	18%[57 µM]
COc1ccc(C2(CNC(=O)C(=O)Nc3ccc(F)cc3)CCCC2)cc1OC	.	.	-2%	-14%	-3%[59 µM]	21%
O=C(CSC1=NCCS1)NCc1ccco1	13%	-11%	6%	18µM*	12%[12.7 µM]	-12%
COc1cc(CNc2ccc(N3CCOCC3)cc2)cc(Br)c1OC	?	-15%[11.4 µM]	40µM*	40µM*	18µM*	?
Cc1cc(N2CCN(c3ccccc3)CC2)n2cc(-c3ccccc3)nc2n1	?	-18%	45µM*	?	-11%[12.7 µM]	-35%

Assay outcomes (PubChem BioAssay)
